Reference: PubChem BioAssay AID1159580 (chemical genetic matrix, 2015)
The whole screen tested about 5,500 compounds, of which about 2,000 (36%) were called active. About 18% were inconclusive and are not listed. Rule as the data show it: active = normalized growth mostly below about 0.91 (no sharp cut-off); inconclusive = no clear call, values can overlap the other calls; inactive = mostly above about 0.92. The list shows a part of the results.

Experiment: chemical genetic growth profiling, strain panel (AID 1159580);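 also: tested at 20 µM; growth read once vehicle control cultures reached saturation at 30 °C; 1 = growth at the plate median or of vehicle wells; lower values mean less growth of the strain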
Conditions: S. cerevisiae deletion strains, growth OD
[1] = locus YAL021C, strain ccr4, stronger effect = lower value
[2] = locus YAL026C, strain drs2, stronger effect = lower value
[3] = locus YAL030W, strain snc1, stronger effect = lower value
[4] = locus YBL061C, strain skt5, stronger effect = lower value
[5] = locus YBR009C, strain hhf1, stronger effect = lower value
[6] = locus YBR023C, strain chs3, stronger effect = lower value
[7] = locus YBR171W, strain sec66, stronger effect = lower value
[8] = locus YBR231C, strain swc5, stronger effect = lower value
[9] = locus YBR279W, strain paf1, stronger effect = lower value
[10] = locus YCL011C, strain gbp2, stronger effect = lower value
[11] = locus YCL016C, strain dcc1, stronger effect = lower value
[12] = locus YCL061C, strain MRC1, stronger effect = lower value
[13] = locus YCL069W, strain vba3, stronger effect = lower value
[14] = locus YCR088W, strain abp1, stronger effect = lower value
[15] = locus YDL005C, strain med2, stronger effect = lower value
[16] = locus YDL040C, strain nat1, stronger effect = lower value
[17] = locus YDR001C, strain nth1, stronger effect = lower value
[18] = locus YDR069C, strain doa4, stronger effect = lower value
[19] = locus YDR137W, strain rgp1, stronger effect = lower value
[20] = locus YDR159W, strain sac3, stronger effect = lower value
[21] = locus YDR297W, strain sur2, stronger effect = lower value
[22] = locus YDR334W, strain swr1, stronger effect = lower value
[23] = locus YDR335W, strain msn5, stronger effect = lower value
[24] = locus YDR392W, strain spt3, stronger effect = lower value
[25] = locus YEL003W, strain gim4, stronger effect = lower value
[26] = locus YEL037C, strain rad23, stronger effect = lower value
[27] = locus YEL061C, strain CIN8 (second series), stronger effect = lower value
[28] = locus YER015W, strain faa2, stronger effect = lower value
[29] = locus YER016W, strain bim1, stronger effect = lower value
[30] = locus YER111C, strain swi4, stronger effect = lower value
[31] = locus YER155C, strain BEM2 (second series), stronger effect = lower value
[32] = locus YFR010W, strain ubp6, stronger effect = lower value
[33] = locus YGL167C, strain pmr1, stronger effect = lower value
[34] = locus YGL173C, strain kem1, stronger effect = lower value
[35] = locus YGL227W, strain vid30, stronger effect = lower value
[36] = locus YGL240W, strain doc1, stronger effect = lower value
[37] = locus YGL253W, strain hxk2, stronger effect = lower value
[38] = locus YHR013C, strain ard1, stronger effect = lower value
[39] = locus YHR027C, strain rpn1, stronger effect = lower value
[40] = locus YHR142W, strain chs7, stronger effect = lower value
[41] = locus YJL092W, strain hpr5, stronger effect = lower value
[42] = locus YJL095W, strain BCK1 (second series), stronger effect = lower value
[43] = locus YJL115W, strain asf1, stronger effect = lower value
[44] = locus YJL129C, strain trk1, stronger effect = lower value
[45] = locus YJL154C, strain vps35, stronger effect = lower value
[46] = locus YJL164C, strain tpk1, stronger effect = lower value
[47] = locus YJL166W, strain qcr8, stronger effect = lower value
[48] = locus YJL187C, strain SWE1, stronger effect = lower value
[49] = locus YKL160W, strain elf1, stronger effect = lower value
[50] = locus YKR026C, strain gcn3, stronger effect = lower value
[51] = locus YKR091W, strain srl3, stronger effect = lower value
[52] = locus YLL001W, strain dnm1, stronger effect = lower value
[53] = locus YLL026W, stronger effect = lower value
[54] = locus YLL041C, strain sdh2, stronger effect = lower value
[55] = locus YLR027C, strain aat2, stronger effect = lower value
[56] = locus YLR221C, strain rsa3, stronger effect = lower value
[57] = locus YLR258W, strain gsy2, stronger effect = lower value
[58] = locus YLR262C, strain YPT6 (second series), stronger effect = lower value
[59] = locus YLR320W, strain mms22, stronger effect = lower value
[60] = locus YLR342W, strain FKS1, stronger effect = lower value
[61] = locus YLR357W, strain rsc2, stronger effect = lower value
[62] = locus YLR370C, strain arc18, stronger effect = lower value
[63] = locus YLR384C, strain iki3, stronger effect = lower value
[64] = locus YML120C, strain ndi1, stronger effect = lower value
[65] = locus YMR058W, strain fet3, stronger effect = lower value
[66] = locus YMR125W, strain sto1, stronger effect = lower value
[67] = locus YMR129W, stronger effect = lower value
[68] = locus YMR205C, strain PFK2, stronger effect = lower value
[69] = locus YMR231W, strain pep5, stronger effect = lower value
[70] = locus YNL071W, strain lat1, stronger effect = lower value
[71] = locus YNL209W, strain ssb2, stronger effect = lower value
[72] = locus YNL248C, strain rpa49, stronger effect = lower value
[73] = locus YNL322C, strain KRE1 (second series), stronger effect = lower value
[74] = locus YNR049C, strain mso1, stronger effect = lower value
[75] = locus YOR001W, strain rrp6, stronger effect = lower value
[76] = locus YOR070C, strain gyp1, stronger effect = lower value
[77] = locus YOR080W, strain dia2, stronger effect = lower value
[78] = locus YOR083W, strain WHI5, stronger effect = lower value
[79] = locus YOR106W, strain vam3, stronger effect = lower value
[80] = locus YOR265W, strain rbl2, stronger effect = lower value
[81] = locus YOR270C, strain vph1, stronger effect = lower value
[82] = locus YOR290C, strain snf2, stronger effect = lower value
[83] = locus YPL051W, strain arl3, stronger effect = lower value
[84] = locus YPL078C, strain atp4, stronger effect = lower value
[85] = locus YPL106C, strain sse1, stronger effect = lower value
[86] = locus YPL240C, strain hsp82, stronger effect = lower value

Measured: normalized growth

COc1ccc(/C=C/C(=O)c2cc(O)ccc2O)cc1
active: [1] 0.81 | [2] 0.224 | [3] 0.31 | [4] 0.38 | [5] 0.15 | [6] 0.314 | [7] 0.521 | [8] 0.324 | [9] 0.242 | [10] 0.15 | [11] 0.227 | [12] 0.167 | [13] 0.13 | [14] 0.263 | [15] 0.424 | [16] 0.646 | [17] 0.344 | [18] 0.844 | [19] 0.285 | [20] 0.268 | locus YDR195W, strain ref2 0.482 | [21] 0.362 | [22] 0.172 | [23] 0.238 | [24] 0.0876 | [25] 0.133 | [26] 0.617 | [27] 0.0921 | [28] 0.429 | [29] 0.426 | [30] 0.0945 | [31] 0.106 | [32] 0.685 | [33] 0.894 | [34] 0.516 | [35] 0.103 | [36] 0.48 | [37] 0.172 | [38] 0.421 | [39] 0.661 | locus YHR030C, strain SLT2, stronger effect = lower value 0.432 | locus YHR079C, strain IRE1, stronger effect = lower value 0.456 | [40] 0.101 | [41] 0.272 | [42] 0.0826 | locus YJL095W, strain BCK1, stronger effect = lower value 0.427 | [43] 0.416 | [44] 0.373 | [45] 0.613 | [46] 0.152 | [47] 0.141 | [48] 0.269 | locus YJR066W, strain TOR1, stronger effect = lower value 0.465 | [49] 0.136 | [50] 0.449 | [51] 0.593 | [52] 0.338 | [53] 0.226 | [54] 0.379 | [55] 0.267 | locus YLR113W, strain HOG1, stronger effect = lower value 0.396 | [56] 0.113 | [57] 0.333 | [58] 0.289 | [59] 0.123 | [60] 0.248 | [61] 0.717 | [62] 0.72 | [63] 0.605 | [64] 0.221 | [65] 0.152 | [66] 0.156 | [67] 0.546 | [68] 0.178 | [69] 0.522 | [70] 0.0772 | locus YNL183C, strain NPR1, stronger effect = lower value 0.475 | [71] 0.606 | [72] 0.319 | [73] 0.462 | [74] 0.594 | [75] 0.349 | [76] 0.309 | [77] 0.71 | [78] 0.38 | [79] 0.391 | locus YOR231W, strain MKK1, stronger effect = lower value 0.464 | [80] 0.425 | [81] 0.191 | [82] 0.145 | [83] 0.29 | [84] 0.166 | [85] 0.483 | [86] 0.275 | locus YPL256C, strain CLN2, stronger effect = lower value 0.551

COc1ccc(C=CC(=O)c2ccc(O)cc2O)cc1OC
active: [2] 0.876 | [4] 0.811 | [5] 0.867 | [6] 0.797 | [8] 0.86 | [9] 0.879 | [19] 0.59 | locus YDR195W, strain ref2 1.16 [resistant] | [24] 0.361 | [31] 0.696 | [37] 0.862 | [38] 0.842 | [40] 0.645 | [42] 0.863 | [44] 0.818 | [46] 0.859 | [47] 0.83 | [49] 0.83 | [53] 0.914 | [55] 0.886 | [56] 0.855 | [57] 0.914 | [58] 0.65 | [59] 0.732 | [64] 0.833 | [68] 0.759 | [70] 0.666 | [75] 0.87 | [76] 0.883 | [78] 0.835 | [79] 0.814 | [81] 0.653 | [82] 0.767 | [83] 0.768 | [84] 0.828
inactive: [1] 0.908 | [3] 0.964 | [7] 0.965 | [10] 0.934 | [11] 0.936 | [12] 0.976 | [13] 0.975 | [14] 0.982 | [15] 0.983 | [16] 0.984 | [17] 0.971 | [18] 0.953 | [20] 0.893 | [21] 0.968 | [22] 0.974 | [23] 0.973 | [25] 0.936 | [26] 0.983 | [27] 0.977 | [28] 0.965 | [29] 0.979 | [30] 0.994 | [32] 0.96 | [33] 0.961 | [34] 0.972 | [35] 0.987 | [36] 0.893 | [39] 0.982 | [41] 0.972 | [43] 0.989 | [45] 0.998 | [48] 0.929 | [50] 0.976 | [51] 0.989 | [52] 0.935 | [54] 0.978 | [60] 0.96 | [61] 0.992 | [62] 0.929 | [63] 0.995 | [65] 0.908 | [66] 0.933 | [67] 0.98 | [69] 0.996 | [71] 0.958 | [72] 0.935 | [73] 0.996 | [74] 0.974 | [77] 0.991 | [80] 0.969 | [85] 0.881 | [86] 0.973
